Data published in PubChem BioAssay (NCATS).
Several values for one entry are separate records, joined by “and”; a condition that tells them apart may be missing. Equal values may be shown once. Inconclusive results are not listed. Activity calls are given as the source filed them. Unless noted, calls follow the shape of the dose curve; as a rule, active = well fitted curve in the direction sought with a large enough effect; inconclusive = small, poorly fitted or top-dose-only effect, or another doubt; inactive = no such curve, though single readings can be large; an effect the other way counts as inactive or inconclusive.

Experiments:
[1] = target: Retinoic acid receptor RXR-alpha (Homo sapiens) (UniProt P19793); test: qHTS assay for small molecule antagonists of retinoid X receptor alpha signaling (AID 588546; active = well fitted inhibition curve with a large enough effect in the signal ratio, with a control signal flat, not every such curve was filed as active; the % refers to the signal ratio;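 also: cells stimulated with 9-cis-retinoic acid as agonist; % is scaled to controls: 0 for no effect and ±100 for the full control effect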); conditions: HEK293T RXRa-UAS-bla, beta-lactamase ratio, antagonist mode
Sequence of Retinoic acid receptor RXR-alpha (Homo sapiens) (P19793 whole entry, looked up): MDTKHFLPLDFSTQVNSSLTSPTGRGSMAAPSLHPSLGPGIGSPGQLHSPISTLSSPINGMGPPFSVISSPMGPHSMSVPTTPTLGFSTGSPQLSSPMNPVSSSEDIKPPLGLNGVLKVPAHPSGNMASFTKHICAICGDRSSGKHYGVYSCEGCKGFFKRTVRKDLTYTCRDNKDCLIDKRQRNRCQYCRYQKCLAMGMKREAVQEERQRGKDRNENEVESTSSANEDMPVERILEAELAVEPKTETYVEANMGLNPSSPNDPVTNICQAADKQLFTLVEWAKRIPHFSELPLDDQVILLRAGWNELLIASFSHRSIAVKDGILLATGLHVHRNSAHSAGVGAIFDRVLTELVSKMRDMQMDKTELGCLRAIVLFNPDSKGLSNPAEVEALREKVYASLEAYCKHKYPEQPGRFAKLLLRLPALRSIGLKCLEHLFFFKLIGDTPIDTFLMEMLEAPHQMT
How it was run: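 Beta-lactamase reporter inhibition, read as CCF4 fluorescence ratio (ex 405, em 460/530 nm) after 2 h at RT. HEK293T UAS-bla cells, 2500/well, were stimulated with 9-cis-RA at 500 or 100 nM final alongside test compound for 18 h at 37 C.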

[2] = target: Thyroid hormone receptor beta (Homo sapiens) (UniProt P10828); test: qHTS assay for small molecule antagonists of thyroid hormone receptor beta signaling (AID 588547; active = well fitted inhibition curve with a large enough effect in the signal ratio, with a control signal flat, not every such curve was filed as active; the % refers to the signal ratio;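 also: cells stimulated with 0.4 nM T3 agonist during compound exposure; series mostly up to about 77 µM; % is scaled to controls: 0 for no effect and ±100 for the full control effect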); conditions: TR-UAS-bla HEK293, beta-lactamase ratio, antagonist mode, 18 h
Sequence of Thyroid hormone receptor beta (Homo sapiens) (P10828 whole entry, looked up): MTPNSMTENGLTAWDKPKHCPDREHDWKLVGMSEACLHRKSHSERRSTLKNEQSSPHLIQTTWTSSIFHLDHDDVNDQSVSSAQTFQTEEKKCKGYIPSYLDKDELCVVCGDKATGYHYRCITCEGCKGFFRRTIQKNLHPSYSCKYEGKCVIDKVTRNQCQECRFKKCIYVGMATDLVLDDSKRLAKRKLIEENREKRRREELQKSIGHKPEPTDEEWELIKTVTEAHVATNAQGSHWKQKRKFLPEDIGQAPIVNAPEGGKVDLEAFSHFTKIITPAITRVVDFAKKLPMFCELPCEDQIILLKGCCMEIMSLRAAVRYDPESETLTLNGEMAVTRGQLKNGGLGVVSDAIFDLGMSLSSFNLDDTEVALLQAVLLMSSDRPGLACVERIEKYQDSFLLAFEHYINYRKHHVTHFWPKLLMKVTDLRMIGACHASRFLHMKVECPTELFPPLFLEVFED
How it was run: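 Inhibition of T3-driven (0.4nM final) beta-lactamase reporter activity was measured over 0.59 nM to 92 uM compound after 18 h at 37 C. The cells were GripTite HEK293 TR-UAS-bla in charcoal/dextran-stripped serum, with CCF4 ratio read-out and IC50 from Hill fits.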

[3] = target: Voltage-gated inwardly rectifying potassium channel KCNH2 (Homo sapiens) (UniProt Q12809); test: qHTS Assay for Small Molecule Inhibitors of the Human hERG Channel Activity (AID 588834);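 also: top concentration of the series differs between compounds; % is scaled to controls: 0 for no effect and ±100 for the full control effect; lower thallium flux fluorescence means stronger hERG block; nearly all actives have a fitted effect of over 50% in size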
Sequence of Voltage-gated inwardly rectifying potassium channel KCNH2 (Homo sapiens) (Q12809 whole entry, looked up): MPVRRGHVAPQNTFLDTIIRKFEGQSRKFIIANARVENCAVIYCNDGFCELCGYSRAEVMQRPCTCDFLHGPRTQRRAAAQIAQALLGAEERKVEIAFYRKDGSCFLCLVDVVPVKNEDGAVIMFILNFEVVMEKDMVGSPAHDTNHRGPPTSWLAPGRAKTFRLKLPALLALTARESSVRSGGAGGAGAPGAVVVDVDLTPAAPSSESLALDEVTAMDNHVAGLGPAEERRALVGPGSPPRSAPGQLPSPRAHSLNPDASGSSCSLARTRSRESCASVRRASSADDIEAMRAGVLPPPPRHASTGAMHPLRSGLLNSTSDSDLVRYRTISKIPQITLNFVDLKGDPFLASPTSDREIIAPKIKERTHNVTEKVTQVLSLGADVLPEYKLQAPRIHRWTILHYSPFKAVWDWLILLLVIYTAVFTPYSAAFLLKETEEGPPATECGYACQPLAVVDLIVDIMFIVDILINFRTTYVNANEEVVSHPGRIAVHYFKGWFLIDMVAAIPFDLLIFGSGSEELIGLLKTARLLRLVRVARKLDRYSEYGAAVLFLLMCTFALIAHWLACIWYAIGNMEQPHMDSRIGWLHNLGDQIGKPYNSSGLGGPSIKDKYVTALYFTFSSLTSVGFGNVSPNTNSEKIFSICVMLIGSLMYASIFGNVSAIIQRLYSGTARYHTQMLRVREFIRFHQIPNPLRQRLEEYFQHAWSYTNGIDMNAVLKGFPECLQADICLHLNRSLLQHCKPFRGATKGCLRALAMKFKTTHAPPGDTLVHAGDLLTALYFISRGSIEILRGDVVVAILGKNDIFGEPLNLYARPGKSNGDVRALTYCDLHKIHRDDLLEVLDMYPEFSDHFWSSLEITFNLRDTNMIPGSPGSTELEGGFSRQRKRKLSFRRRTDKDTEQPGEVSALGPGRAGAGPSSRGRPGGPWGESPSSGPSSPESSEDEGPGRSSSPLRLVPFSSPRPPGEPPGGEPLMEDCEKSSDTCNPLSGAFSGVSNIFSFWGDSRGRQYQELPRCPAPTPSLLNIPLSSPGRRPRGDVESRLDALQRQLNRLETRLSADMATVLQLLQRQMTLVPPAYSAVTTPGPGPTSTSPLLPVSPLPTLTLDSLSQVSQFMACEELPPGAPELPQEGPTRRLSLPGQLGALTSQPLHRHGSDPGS
How it was run: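 U2OS cells BacMam-transduced with hERG, 2000 cells/well, compound ~10 min at 37 °C before stimulation buffer. FluxOR thallium flux fluorescence read kinetically on FDSS; decrease indicates block; AC50 from Hill fits.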

[4] = qHTS assay for small molecule agonists of the antioxidant response element (ARE) signaling pathway (AID 651741; active = well fitted activation curve with a large enough effect in the signal ratio; the % refers to the signal ratio; also: % of control where 0% means no effect)
How it was run: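 Seeding 2,000 ARE-bla HepG2 cells per well preceded a 5 h incubation at 37 C/5% CO2 and a 16 h compound exposure at 37 C. Beta-lactamase reporter activity was then quantified by fluorescence after 2 h with LiveBLAzer B/G FRET substrate.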

[5] = qHTS assay for small molecule activators of the p53 signaling pathway (AID 651743; active = well fitted activation curve with a large enough effect in the signal ratio, not every such curve was filed as active; the % refers to the signal ratio; also: series mostly up to about 92 µM; % of control where 0% means no effect); conditions: HCT-116 p53RE-bla, beta-lactamase FRET ratio, 16 h; activation: hits give high values
How it was run: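 Screen for p53 pathway agonists uses stably transfected p53RE-bla HCT-116 cells, 4,000 per well, treated 16 h at 37 C with compounds in DMSO.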

[6] = qHTS assay for small molecule activators of the nuclear factor-kappa B (NF-kB) signaling pathway (AID 651749; active = well fitted activation curve with a large enough effect in the signal ratio; the % refers to the signal ratio; also: series mostly up to about 77 µM; % of control where 0% means no effect); conditions: NF-kB-bla ME-180 cells, beta-lactamase FRET ratio, 16 h; activation: hits give high values
How it was run: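 Stably transfected ME-180 line; NF-kB response element upstream of beta-lactamase. Treatment: compound or DMSO, 16 hr. Detection: fluorescent FRET substrate.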

[7] = qHTS assay for small molecule disruptors of the mitochondrial membrane potential - 5 hr assay (AID 651755; calls by dose curve; also: % is scaled to controls: 0 for no effect and ±100 for the full control effect; nearly all actives have a fitted effect of over 40% in size)
How it was run: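 HepG2, 2,000 cells/well, overnight attach; cpd or DMSO 5 hr, 37C/5% CO2; Mito-MPS 30 min 37C; fluor 490/535 + 540/590 nm.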

[8] = target: Tumor necrosis factor (Homo sapiens) (UniProt P01375); test: qHTS assay to identify small molecules that stimulate Tumor Necrosis Factor-alpha (TNF-alpha) secretion (AID 651757; active = well fitted curve in the direction sought with a large enough effect in the signal ratio; the % refers to the signal ratio; also: 0% is about no effect)
How it was run: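 Secreted TNF-alpha from compound-treated THP-1 cells (17 hrs, 37 C) was quantified with a homogeneous time-resolved fluorescence antibody assay.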

[9] = qHTS assay to identify small molecules that stimulate interleukin-8 (IL-8) secretion (AID 651758; active = well fitted activation curve with a large enough effect in the signal ratio; the % refers to the signal ratio; also: 0% is about no effect)
How it was run: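 Secreted IL-8 measured by TR-FRET sandwich (cryptate and XL665 antibodies) from THP-1 cells exposed to compound overnight (16 hrs, 37 C).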

[10] = qHTS assay for environmental chemicals that activate the Aryl hydrocarbon Receptor (AhR) signaling pathway (AID 651777); conditions: 1A2-DRE human hepatoma cells, luciferase, 24 h; activation: hits give high values; also: % of control where 0% means no effect; nearly all actives have a fitted effect of over 15% in size
How it was run: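 Following a 24 hr incubation with test chemicals at 37 C and 5% CO2, 1A2-DRE human hepatoma cells received One-Glo reagent; after 30 min at room temperature, luciferase output reflected CYP1A2 induction via AhR.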

[11] = target: Peroxisome proliferator-activated receptor alpha (Homo sapiens) (UniProt Q07869); test: qHTS assay for small molecule agonists of the peroxisome proliferator-activated receptor alpha (PPARalpha) signaling pathway (AID 651778); conditions: PathHunter PPARalpha complementation, chemiluminescence, 6 h; hits give high values; also: % of control where 0% means no effect
Sequence of Peroxisome proliferator-activated receptor alpha (Homo sapiens) (Q07869 whole entry, looked up): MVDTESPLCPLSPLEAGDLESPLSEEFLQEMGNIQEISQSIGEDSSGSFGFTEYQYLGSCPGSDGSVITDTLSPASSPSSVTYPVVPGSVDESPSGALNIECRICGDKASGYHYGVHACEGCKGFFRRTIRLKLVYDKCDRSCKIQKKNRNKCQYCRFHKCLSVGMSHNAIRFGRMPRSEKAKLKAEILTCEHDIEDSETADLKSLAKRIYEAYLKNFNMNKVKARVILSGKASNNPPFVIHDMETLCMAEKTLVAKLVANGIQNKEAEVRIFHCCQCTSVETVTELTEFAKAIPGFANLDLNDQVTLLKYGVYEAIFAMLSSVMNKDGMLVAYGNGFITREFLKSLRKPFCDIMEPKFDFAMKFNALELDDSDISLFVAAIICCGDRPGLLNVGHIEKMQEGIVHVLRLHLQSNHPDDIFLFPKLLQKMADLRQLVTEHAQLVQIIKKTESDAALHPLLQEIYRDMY
How it was run: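 Chemiluminescence from complemented enzyme reported PPARalpha activation in cells after 6 hr of compound treatment at 37 C. The detection reagent was incubated for 60 min at room temperature, and compounds were scored as agonists.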

[12] = target: Nuclear receptor ROR-gamma (Homo sapiens) (UniProt P51449); test: qHTS assay for small molecule antagonists of the retinoid-related orphan receptor gamma (ROR-gamma) signaling pathway (AID 651802);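 also: CHO cells with doxycycline-induced ROR-gamma expression; luciferase reporter luminescence driven by ROR response element; series mostly up to about 92 µM; % is scaled to controls: 0 for no effect and ±100 for the full control effect; nearly all actives have a fitted effect of over 60% in size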
How it was run: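 Antagonism is scored as a fall in luminescence from a RORE-luciferase reporter in CHO cells expressing ROR under a TET-inducible promoter, measured 16hr after doxycycline induction in the presence of compound.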

[13] = qHTS assay for small molecule agonists of the antioxidant response element (ARE) signaling pathway measured by Nrf2-dependant transcriptional activity (AID 720636; active = well fitted curve in the direction sought with a large enough effect in the repeat runs; an effect the other way counts as inactive or inconclusive;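 also: HepG2 cells with an ARE-driven luciferase reporter; % of control where 0% means no effect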)
How it was run: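 ONE-Glo luminescence, read 30 min after reagent addition at room temperature, reflected ARE reporter activity in HepG2 cells that had been incubated with compound for 16 hr at 37 C in 1% dialyzed FBS.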

[14] = qHTS assay for small molecule agonists of the antioxidant response element (ARE) signaling pathway measured by Nrf2-dependant transcriptional activity - cell viability counter screen (AID 720653; active = well fitted curve in the direction sought with a large enough effect in the repeat runs; an effect the other way counts as inactive or inconclusive; also: % is scaled to controls: 0 for no effect and ±100 for the full control effect); conditions: ARE-bla HepG2 viability, CellTiter-Glo ATP luminescence, 16 h; hits give low values
How it was run: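 Cytotoxicity counter screen: intracellular ATP quantified by CellTiter-Glo luminescence in the same ARE-bla HepG2 plates, after 16 h compound exposure and a 2 h beta-lactamase substrate step.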

[15] = qHTS assay for cell viability of HEK293 cells (AID 743288); conditions: ATP luminescence (CellTiter-Glo), 18 h; max response: hits give low values; also: % is scaled to controls: 0 for no effect and ±100 for the full control effect; nearly all actives have a fitted effect of over 50% in size
How it was run: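 Parental HEK293 cells, 2,000 per well, preincubated at least 5 h at 37 C, then exposed to compounds in DMSO for 18 h at 37 C. Viability by CellTiter-Glo ATP luminescence after 30 min at room temperature.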

[16] = qHTS assay for cell viability of the p53RE-bla HCT-116 cell line (AID 743292); also: % is scaled to controls: 0 for no effect and ±100 for the full control effect; nearly all actives have a fitted effect of over 55% in size
How it was run: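 After plating at 4,000 cells per well and a 5 h rest at 37 C, HCT-116 cells carrying p53RE-bla received test chemicals in DMSO. Sixteen hours later at 37 C, CellTiter-Glo was added and luminescence recorded following 30 min at room temperature.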

[17] = target: Rap guanine nucleotide exchange factor 3 (Homo sapiens) (UniProt O95398); test: Confirmatory qHTS for antagonist of cAMP-regulated guanine nucleotide exchange factor 3 (EPAC1) (AID 1645880);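 also: plate controls were DMSO only for no effect and full effect of the ATA control for full effect; nearly all actives have a fitted effect of over 55% in size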
Sequence of Rap guanine nucleotide exchange factor 3 (Homo sapiens) (O95398 whole entry, looked up): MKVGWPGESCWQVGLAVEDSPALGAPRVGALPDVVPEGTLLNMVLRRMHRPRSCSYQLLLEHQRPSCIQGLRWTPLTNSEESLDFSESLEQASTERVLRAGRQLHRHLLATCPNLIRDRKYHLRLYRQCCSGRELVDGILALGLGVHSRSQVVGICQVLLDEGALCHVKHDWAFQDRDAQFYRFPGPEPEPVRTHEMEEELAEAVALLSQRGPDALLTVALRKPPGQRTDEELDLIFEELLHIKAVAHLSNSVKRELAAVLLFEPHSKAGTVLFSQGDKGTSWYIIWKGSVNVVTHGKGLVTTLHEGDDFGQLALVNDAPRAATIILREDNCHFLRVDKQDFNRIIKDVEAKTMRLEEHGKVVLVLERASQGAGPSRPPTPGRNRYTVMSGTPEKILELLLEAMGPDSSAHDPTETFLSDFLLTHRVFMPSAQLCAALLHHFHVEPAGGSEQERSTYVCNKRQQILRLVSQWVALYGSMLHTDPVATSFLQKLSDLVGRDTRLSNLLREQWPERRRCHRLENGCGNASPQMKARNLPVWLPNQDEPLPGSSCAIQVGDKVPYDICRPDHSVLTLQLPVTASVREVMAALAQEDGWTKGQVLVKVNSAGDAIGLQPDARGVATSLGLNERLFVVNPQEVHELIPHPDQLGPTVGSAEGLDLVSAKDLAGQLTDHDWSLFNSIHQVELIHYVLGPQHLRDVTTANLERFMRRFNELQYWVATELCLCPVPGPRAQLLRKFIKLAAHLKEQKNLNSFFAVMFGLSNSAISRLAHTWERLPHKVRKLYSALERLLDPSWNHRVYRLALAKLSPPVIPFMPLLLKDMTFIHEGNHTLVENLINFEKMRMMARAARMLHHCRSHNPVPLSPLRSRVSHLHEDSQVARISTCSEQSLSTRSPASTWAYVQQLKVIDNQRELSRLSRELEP
How it was run: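 Nucleotide exchange uses 100 nM EPAC1, 250 nM RAP1B-BODIPY-GDP and 50 uM GDP, with compounds in a concentration-titration series. After 5 min at room temperature, fluorescence (480 nm ex/540 nm em) is read every 5 min for 30 min. Data are normalized to control ATA and DMSO.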

[18] = target: Rap guanine nucleotide exchange factor 3 (Homo sapiens) (UniProt O95398); test: Confirmatory qHTS for agonist of cAMP-regulated guanine nucleotide exchange factor 3 (EPAC1) (AID 1645881);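 also: EPAC1 catalysed release of BODIPY-GDP from Rap1B seen as fluorescence loss; 100% = effect of cAMP agonist control; nearly all actives have a fitted effect of over 75% in size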
[19] = target: Rap guanine nucleotide exchange factor 4 (Homo sapiens) (UniProt Q8WZA2); test: Confirmatory qHTS for agonist of cAMP-regulated guanine nucleotide exchange factor 4 (EPAC2) (AID 1645884);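 also: nucleotide exchange releases bodipy-GDP from Rap1 and this lowers its fluorescence; % is scaled to controls: 0 for no effect and ±100 for the full control effect; nearly all actives have a fitted effect of over 65% in size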
Sequence of Rap guanine nucleotide exchange factor 4 (Homo sapiens) (Q8WZA2 whole entry, looked up): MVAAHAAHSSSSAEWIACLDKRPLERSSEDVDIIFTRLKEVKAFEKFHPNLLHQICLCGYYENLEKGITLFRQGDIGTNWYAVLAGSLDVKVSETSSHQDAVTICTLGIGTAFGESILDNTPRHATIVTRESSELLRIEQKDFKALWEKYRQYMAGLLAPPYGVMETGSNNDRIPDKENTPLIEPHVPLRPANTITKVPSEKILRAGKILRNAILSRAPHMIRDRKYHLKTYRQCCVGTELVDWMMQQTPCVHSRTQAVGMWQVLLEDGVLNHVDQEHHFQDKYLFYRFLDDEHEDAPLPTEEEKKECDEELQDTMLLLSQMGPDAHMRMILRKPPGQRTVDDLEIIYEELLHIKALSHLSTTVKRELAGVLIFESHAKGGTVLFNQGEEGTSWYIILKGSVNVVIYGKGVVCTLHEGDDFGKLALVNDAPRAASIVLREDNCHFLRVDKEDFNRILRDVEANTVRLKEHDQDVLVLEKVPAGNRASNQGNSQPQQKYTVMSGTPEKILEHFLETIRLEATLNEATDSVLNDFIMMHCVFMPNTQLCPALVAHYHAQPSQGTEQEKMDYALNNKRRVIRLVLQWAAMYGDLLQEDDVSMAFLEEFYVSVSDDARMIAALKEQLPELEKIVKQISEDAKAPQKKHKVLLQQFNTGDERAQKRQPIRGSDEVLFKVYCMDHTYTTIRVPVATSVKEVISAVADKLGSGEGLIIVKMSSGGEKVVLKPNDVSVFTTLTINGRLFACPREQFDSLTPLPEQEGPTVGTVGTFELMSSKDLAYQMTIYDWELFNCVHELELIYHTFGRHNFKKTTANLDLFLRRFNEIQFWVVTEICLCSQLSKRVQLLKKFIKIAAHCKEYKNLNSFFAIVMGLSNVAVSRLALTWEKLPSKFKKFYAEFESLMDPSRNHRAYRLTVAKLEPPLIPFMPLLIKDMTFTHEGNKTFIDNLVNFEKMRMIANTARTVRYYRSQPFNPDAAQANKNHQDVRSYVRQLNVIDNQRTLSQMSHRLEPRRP

[20] = target: Rap guanine nucleotide exchange factor 4 (Homo sapiens) (UniProt Q8WZA2); test: Confirmatory qHTS for antagonist of cAMP-regulated guanine nucleotide exchange factor 4 (EPAC2) (AID 1645885); also: % is scaled to controls: 0 for no effect and ±100 for the full control effect; nearly all actives have a fitted effect of over 25% in size
[21] = target: Rap guanine nucleotide exchange factor 3 (Homo sapiens) (UniProt O95398); test: Counterscreen qHTS for antagonist of cAMP-regulated guanine nucleotide exchange factor 3 (EPAC1) (AID 1645888);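 also: fluorescence loss as bound BODIPY-GDP is released from Rap1B; % of control where 0% means no effect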
How it was run: (§1)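 Rap1B-BODIPY-GDP 250 nM + GDP 50 uM; cpds 7-pt, final 9.74 nM–152 uM (activator mode) or from 7.32 nM upwards (inhibitor mode); RT; FI 480/540 nm at 5 and 30 min, then ± cAMP, reread.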

[22] = target: Rap guanine nucleotide exchange factor 3 (Homo sapiens) (UniProt O95398); test: Counterscreen qHTS for agonist of cAMP-regulated guanine nucleotide exchange factor 3 (EPAC1) (AID 1645889); also: % of control where 0% means no effect; nearly all actives have a fitted effect of over 40% in size
How it was run: as §1

[23] = target: Nuclear receptor subfamily 1 group I member 2 (Rattus norvegicus) (UniProt Q9R1A7); test: qHTS assay for small molecule activators of the rat pregnane X receptor (rPXR) signaling pathway (AID 651751; call rule not given here; also: 0% is about no effect); conditions: rPXR reporter cells, luciferase (One-Glo), 24 h
Sequence of Nuclear receptor subfamily 1 group I member 2 (Rattus norvegicus) (Q9R1A7 whole entry, looked up): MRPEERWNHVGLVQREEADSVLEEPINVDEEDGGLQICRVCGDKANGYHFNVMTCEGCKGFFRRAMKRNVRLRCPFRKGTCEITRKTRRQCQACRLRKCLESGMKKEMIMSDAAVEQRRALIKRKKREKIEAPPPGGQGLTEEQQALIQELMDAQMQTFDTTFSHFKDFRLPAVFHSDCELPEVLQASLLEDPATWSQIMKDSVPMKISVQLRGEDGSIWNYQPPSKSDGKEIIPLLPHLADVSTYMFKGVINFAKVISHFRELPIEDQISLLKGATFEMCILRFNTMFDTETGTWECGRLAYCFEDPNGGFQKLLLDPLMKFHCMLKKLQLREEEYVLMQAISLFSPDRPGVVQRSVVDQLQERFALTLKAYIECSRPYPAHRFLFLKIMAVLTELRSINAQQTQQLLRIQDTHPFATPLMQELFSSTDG

[24] = qHTS assay for small molecule activators of the human pregnane X receptor (PXR) signaling pathway (AID 720659; call rule not given here; also: 0% is about no effect)

CCCOC(=O)c1ccccc1C(=O)OCCC
inactive: max response [1] -20.7% and -19.5% | activity change % (negative = inhibition) [2] 0.697% and -6.62% | Potency [3] | Potency [4] | activation [5] -4.2% and 2.37% | activation [6] -0.812% and -1.55% | Potency [7] | outcome [8] | Potency [9] | activation [10] -1.57% and -0.202% | max response [11] -3.23% and -0.333% | Potency [12] | outcome [13] | max response [14] 2.53% and -0.566% | max response [15] -2.21% and -12.8% | Potency [16] | Potency [17] | Potency [18] | activation [19] -6.75% [at 17.1 µM, percent relative to cAMP agonist control] | activity change, negative = inhibition [20] -25.7% [at 12.7 µM] | activity change, negative = inhibition [21] -2.66% [at 30.8 µM] | activation [22] 23.9% [at 30.8 µM] | max response [23] 4.44% and -1.18% | outcome [24]
